High-throughput results (PubChem BioAssay)
Sm TGR inh: qHTS Assay for the Inhibitors of Schistosoma Mansoni Peroxiredoxins. Schistosoma mansoni thioredoxin glutathione reductase (TGR), Q962Y6. purified TGR, DTNB reduction, TNB absorbance 405 nm. Potency, µM (doses to about 114 µM), inactives show at the top dose activity change, negative = inhibition, hits mostly inhibitors. 360,000 compounds, 3% hits. AID 485364, 2010; also: nearly all actives have a fitted effect of over 60% in size
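TGR 20 nM + NADPH 100 uM (dispensed conc.), cpd preinc 15 min RT; start with NADPH (500 uM addition) then DTNB (15 mM addition). Kinetic TNB absorbance, 405 nm filter. Four-parameter Hill fit across titration.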
FMDV inh: High Throughput Screening for Foot and Mouth Disease Virus Antivirals; FMDV antiviral cell-based qHTS; Potency, µM (highest dose often 57.9 µM), without a hit: top-dose activity change, negative = inhibition, hits mostly inhibitors; 410,000 compounds, 1.2% hits; AID 1159524, 2015; calls by dose curve; tested in HEK293T cells; also: read-out not given here; nearly all actives have a fitted effect of over 45% in size
RE007 growth inh: qHTS Assay for Inhibitors of the HIV-1 protein Vpr. S. pombe RE007 Vpr strain, BacTiter-Glo ATP luminescence, 24 h. Potency, µM (doses to about 92.2 µM), for the others: at the top dose activity change, negative = less growth, actives largely listed as inhibitors. 360,000 compounds, 0.21% hits. AID 651644, 2012; active = well fitted falling curve with a large enough effect; inconclusive = small, poorly fitted or top-dose-only effect; inactive = no such curve, though single readings can be large or run the other way; also: nearly all actives have a fitted effect of over 50% in size
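Fission yeast strain RE007, carrying one chromosomally integrated HIV-1 vpr copy, was seeded at OD 0.01 in PMG+AL medium with 23 nL pinned compound. After 24 h at 30 °C and 99% humidity, viability was read by BacTiter-Glo luminescence.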
TbPYK inhibitor: qHTS of Trypanosoma Brucei Inhibitors | 410,000 compounds, 0.12% hits | Potency, µM (top dose mostly 76.8 µM), for inactives: top-dose activity, negative = inhibition, hits mostly inhibitors | AID 624173, 2012 | TbPYK enzyme, Kinase-Glo Plus ATP luminescence, 45 min; also: nearly all actives have a fitted effect of over 50% in size
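In this concentration-response screen, enzyme-free wells defined baseline while DMSO plates tracked drift. Each reaction combined TbPYK, substrate, compound and 130 uM ADP for 45 min at room temperature. Kinase-Glo Plus luminescence gave the signal.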
An asterisk follows results filed as active; ? = inconclusive; . = not tested or not shown. Most compounds without a hit are left out; they make up all but 3.7% or so of the library. Unless noted, calls follow the shape of the dose curve; as a rule, active = well fitted curve in the direction sought with a large enough effect; inconclusive = small, poorly fitted or top-dose-only effect, or another doubt; inactive = no such curve, though single readings can be large; an effect the other way counts as inactive or inconclusive. % is scaled to controls: 0 for no effect and ±100 for the full control effect; potency is read from the fitted curve at half-maximal effect.

SMILES	Sm TGR inh	FMDV inh	RE007 growth inh	TbPYK inhibitor
CCCCCCCCCCCCCCCC[N+](C)(C)CCl	.	-21.0%	22.4µM*	-9.8%
Brc1cccc(-c2nnc(CN3CCN(c4ccccn4)CC3)o2)c1	6.5%	-8.0%	.	2.2%
CC(/C=C\C=C\c1ccccc1)=N\NC(=O)c1cncc(Br)c1	39.8µM*	3.7%	-24.3%	1.2%
CCCN1C/C(=C/c2ccc3c(c2)OCO3)C(=O)/C(=C/c2ccc3c(c2)OCO3)C1	?	17.8µM*	3.7%	-12.4%
Cc1nc(CCNC(=O)CC2C(=O)NCCN2Cc2ccc(F)cc2)sc1C (configuration not stated)	20µM*	17.3%	-5.1%	-3.7%
CCOc1ccc(S(=O)(=O)NCCc2sc3nc(-c4ccc(C)cc4)nn3c2C)cc1	-12.4%	4.6%	.	3.9%
CC(=O)Nc1c2c(nn1-c1ccc(C)cc1C)CSC2	-30.0%	.	1.0%	-1.2%
Cc1ccccc1OCC(=O)N(Cc1ccco1)c1c(N)n(Cc2ccccc2)c(=O)[nH]c1=O	44.7µM*	-9.1%	-15.6%	0.0%
COc1ccc(NC(=O)C2Cc3c(-c4ccc5c(c4)OCO5)ccnc3O2)cc1OC (configuration not stated)	.	11.2µM*	-22.9%	-0.5%
Cc1cc(Nc2ccc3c(c2)OCCO3)c2cc(Cl)ccc2n1	0.3%	39.8µM*	-8.3%	-1.3%
CCn1c(SCC(=O)c2ccccc2)nc2sc3c(c2c1=O)CCN(C)C3	17.8µM*	-9.7%	-8.7%	0.1%
COc1ccccc1CCNC(=O)C(=O)NCC(c1cccs1)S(=O)(=O)c1cccs1 (configuration not stated)	?	?	.	-8.1%
CC(C)c1cccc(-c2csc(C(O)c3ccc(F)c(F)c3)n2)c1 (configuration not stated)	.	3.8%	39.8µM*	-2.6%
Cc1ccccc1NC(=O)CSc1ccc(-c2ccco2)nn1	-13.4%	-24.3%	-8.3%	1.4%
Cc1ccc(Cl)cc1N1CCN(C(=O)c2noc3c2CCCC3)CC1	17.2%	-9.7%	.	0.0%
COc1ccc(S(=O)(=O)N(C)C(C)CCc2ccco2)cc1 (configuration not stated)	20µM*	-6.2%	-10.1%	-9.3%
Cc1ccc(Cl)cc1-n1nnc(-c2nsc(NC(=O)c3ccccc3Cl)n2)c1C	11.6%	16.6%	.	-2.1%
CC1=C(C(=O)OCc2ccccc2)C(c2ccccc2Br)NC(=O)N1 (configuration not stated)	3.9%	28.2µM*	2.5%	-1.9%
OCCc1ccc(-c2ccc(Cl)cc2)o1	44.7µM*	30.7%	?	-0.9%
COc1ccc(C(C)=O)cc1COC(=O)C(CO)NS(=O)(=O)c1ccc(Br)cc1 (configuration not stated)	12.6µM*	0.7%	6.1%	3.6%
CCCCNc1oc(-c2ccc(OC)cc2)nc1S(=O)(=O)c1ccccc1	31.6µM*	1.2%	-8.2%	-1.4%
COc1ccc(C(=O)Nc2ccc(S(=O)(=O)N(C)c3ccccc3)cc2)cc1	.	?	3.3%	1.7%
O=[N+]([O-])c1cccc(C2Nc3cccc4cccc(c34)N2)c1	35.5µM*	-10.5%	0.2%	-1.1%
COc1ccc2nc(Nc3sc4c(c3C(N)=O)CCCC4)sc2c1	12.6µM*	-8.0%	?	2.82µM*
COc1ccc2c(c1)CCc1c(C(=O)Nc3c(C)nn(Cc4ccc(Cl)cc4)c3C)noc1-2	-26.2%	-26.4%	.	-3.7%
SMILES	Sm TGR inh	FMDV inh	RE007 growth inh	TbPYK inhibitor
Cc1cc(N2CCN(C(=O)Nc3ccc(F)cc3F)CC2)c2ccccc2n1	0.2%	-23.3%	-2.8%	-3.5%
Cc1cccc(NC(=O)c2ccc([N+](=O)[O-])s2)n1	0.0%	24.5%	15.8µM*	0.6%
Cc1cc2c3c(c1)C(C)CC(C)(C)N3C(=O)C2=C(C#N)C#N (configuration not stated)	3.98µM*	?	-2.6%	3.6%
CC(C)C(=O)N1c2nc(C(C)C)nn2C2(CCCCC2)[C@@H]2CCCC[C@@H]21	-1.6%	?	.	1.9%
O=C(c1ccccc1)N1CCN(c2ncnc3sc4c(c23)CCC4)CC1	-16.3%	22.4µM*	-15.0%	-0.2%
CC1C(=O)N(Cc2cccc(F)c2)c2ccccc2N1C(=O)c1ccccc1 (configuration not stated)	7.6%	17.8µM*	12.7%	-4.1%
COC1C=CO[C@@]2(C)Oc3c(C)c(O)c4c(O)c(c5c(nc6cc(C)ccn65)c4c3C2=O)NC(=O)/C(C)=C\C=CC(C)C(O)[C@@H](C)C(O)C(C)[C@@H](OC(C)=O)C1C (some centres not stated)	.	.	.	-6.8%
CCN1C(=O)/C(=C/c2ccc(C)s2)NC1=S	-23.4%	7.0%	?	-25.5%
O=C(Cn1nc(-c2ccco2)ccc1=O)Nc1ccc(Br)cc1	?	4.8%	-1.8%	-20.8%
COc1ccccc1C(=O)N1CCOc2ccc(C(C)(O)CCn3cccn3)cc2C1 (configuration not stated)	.	-0.5%	.	.
COc1ccccc1N1CCN(C(=O)c2cc(S(=O)(=O)N3CCC(C)CC3)cn2C)CC1	4.5%	-22.0%	.	3.2%
Cc1oc(-c2ccccc2Cl)nc1CS(=O)(=O)CC(=O)NC(C)CCc1ccccc1 (configuration not stated)	-25.1%	-19.7%	.	2.4%
COC(=O)c1cc(=O)n(Cc2ccc(OC)c(OC)c2)c(=Nc2ccc(F)cc2)s1	-1.0%	12.6µM*	3.0%	-5.6%
CN=c1scc(-c2ccco2)n1/N=C/c1ccc(O)c(O)c1	10µM*	14.1µM*	-13.5%	-14.1%
COCC(C)n1c(COc2ccccc2F)nnc1SCC(=O)Nc1oc(C)c2c(C)n[nH]c(=O)c12 (configuration not stated)	25.1µM*	-1.0%	-10.0%	?
CCN(CC)C(=O)Cn1cc(C(=O)C(=O)NCc2ccco2)c2ccccc21	39.8µM*	-2.7%	0.9%	-0.9%
Cc1cc(OCC(=O)Nc2nc3c(s2)CCCC3)cc(C)c1Cl	-6.3%	-10.2%	.	1.0%
Cc1ccc2nc(-c3ccc(N)cc3)sc2c1	-3.1%	8.91µM*	-3.3%	-1.8%
c1ccc(Nc2cccc(Nc3ccccc3)n2)cc1	2.82µM*	21.2%	?	3.3%
COc1cccc(-c2nc3cc4c(cc3cc2CN(C(=O)c2csc(C)n2)C2CC2)CCC4)c1OC	.	14.1µM*	.	.
Cc1nc2c(c(=O)n1Cc1ccccc1Cl)c1nc3ccccc3nc1n2Cc1ccco1	2.82µM*	.	.	.
CCCOc1ccc(NC(=O)CC2C(=O)N(c3ccc(OC)cc3)C(=O)N2CCc2ccncc2)cc1 (configuration not stated)	9.6%	6.9%	.	4.1%
